Measured values taken from the supplement of paper PMC8253809.
Values joined by “and” are separate entries in the source; they are usually repeats but may differ in a detail not shown here. Identical values can stand only once.

How the values were obtained:
Assay in all cases: growth inhibition (% activity, log2 RLU normalised to DMSO / staurosporine); higher = more growth inhibition
Conditions in all cases: 33 µM
DIPGX29 = tested on: DIPGX29 (H3.3 K27M diffuse intrinsic pontine glioma line)
In short: (§1)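 The growth-inhibition value comes from CellTiter-Glo luminescence, log2-transformed, normalised per plate to % activity between solvent and positive control wells, and taken as the median over replicates. Treatment of pHGG cell lines and H9-derived neural stem cells with approved drugs was at a single final concentration of about 33 μM, in triplicate, for 7 days at 37 °C, 5% CO2.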

DIPGX37 = tested on: DIPGX37 (H3.3 K27M diffuse intrinsic pontine glioma line)
In short: as §1

DIPGX7 = tested on: DIPGX7 (H3.3 K27M diffuse intrinsic pontine glioma line)
In short: as §1

DIPGX9 = tested on: DIPGX9 (diffuse intrinsic pontine glioma line)
In short: as §1

HGGX39 = tested on: HGGX39 (paediatric high-grade glioma line)
In short: as §1

HGGX6 = tested on: HGGX6 (H3.3 G34R paediatric high-grade glioma line)
In short: as §1

HNSC = tested on: HNSC
In short: as §1

SUDIPGIV = tested on: SUDIPGIV (diffuse intrinsic pontine glioma line)
In short: as §1

SUDIPGVI = tested on: SUDIPGVI (diffuse intrinsic pontine glioma line)
In short: as §1

SUDIPGXIII = tested on: SUDIPGXIII (diffuse intrinsic pontine glioma line)
In short: as §1

SMILES	growth inhibition (DIPGX29)	growth inhibition (DIPGX37)	growth inhibition (DIPGX7)	growth inhibition (DIPGX9)	growth inhibition (HGGX39)	growth inhibition (HGGX6)	growth inhibition (HNSC)	growth inhibition (SUDIPGIV)	growth inhibition (SUDIPGVI)	growth inhibition (SUDIPGXIII)
CN1CCN(CCCN2c3ccccc3Sc3ccc(C(F)(F)F)cc32)CC1	14.9%	0.958%	12.3%	0.94%	7.39%	8.55%	9.67%	4.53%	-3.52%	0.946%
Clc1ccc(COC(Cn2ccnc2)c2ccc(Cl)cc2Cl)c(Cl)c1 (stereo not given)	3.52% and 3.73%	2.39% and 1.02%	2.11% and 1.8%	4.24% and 1.75%	8.09% and 4.5%	8.84% and 5.54%	8.12% and 18.4%	11.2% and 18.5%	2.08% and 0.276%	8.9% and 4.15%
COc1ccccc1N1CCN(CCCNc2cc(=O)n(C)c(=O)n2C)CC1	-0.448%	2.3%	-0.071%	0.0185%	0.367%	0.543%	0.25%	-1.07%	-1.77%	1.17%
CC(C(=O)O)c1ccc2c(c1)[nH]c1ccc(Cl)cc12 (stereo not given)	-0.444%	-0.934%	0.549%	-0.825%	-0.747%	0.65%	-2.15%	-2.81%	-0.161%	-6.63%
CN(Cc1ccc(C(C)(C)C)cc1)Cc1cccc2ccccc12	1.43%	0.769%	0.907%	2.12%	3.22%	1.49%	0.815%	3.24%	3.2%	1.08%
CCCCOc1ccc(C(=O)CCN2CCCCC2)cc1	3.95%	1.81%	13%	3.6%	8.09%	7.94%	6.88%	0.947%	1.6%	1.44%
Nc1nc2n[nH]nc2c(=O)[nH]1	14.5%	13.2%	14.4%	22.6%	17.5%	13.7%	56.2%	32.2%	1.16%	1.25%
Oc1cc(O)c(Cl)cn1	-1.47%	-1.68%	-1.58%	-0.302%	-2.27%	0.219%	-3.27%	-2.24%	-1.42%	0.7%
CCN(CC)CCNC(=O)c1c(C)[nH]c(/C=C2\C(=O)Nc3ccc(F)cc32)c1C	25.8%	6.19%	11.1%	7.94%	7.9%	20.3%	71.3%	-3.41%	3.36%	-4.08%
Clc1ccc(C(Cn2ccnc2)OCc2ccsc2Cl)c(Cl)c1 (stereo not given)	4.62%	-2.6%	2.82%	4.52%	8.15%	7.53%	4.99%	13.7%	2.98%	5.65%
CC[C@@H]1/C=C(\C)C[C@H](C)C[C@H](OC)[C@H]2O[C@@](O)(C(=O)C(=O)N3CCCC[C@H]3C(=O)O[C@H](/C(C)=C/[C@@H]3CC[C@H](Cl)[C@H](OC)C3)[C@H](C)[C@@H](O)CC1=O)[C@H](C)C[C@@H]2OC	1.37%	4.05%	3.83%	5.36%	7.81%	2.73%	8.07%	5.69%	5.28%	5.19%
COC(=O)C1=C(C)NC(C)=C(C(=O)OCC(C)C)C1c1ccccc1[N+](=O)[O-] (stereo not given)	1.94%	1.14%	0.789%	2.65%	5%	3.46%	5.72%	0.591%	3.16%	2.06%
Cc1cc(C(C)(C)C)cc(C)c1CC1=NCCN1	-3.84%	-1.44%	-1.4%	-2.83%	-0.405%	-4.11%	2.45%	0.0122%	-2.26%	-0.432%
C=Cc1c(C)c2cc3nc(cc4[nH]c(cc5nc(cc1[nH]2)C(C)=C5CCC(=O)O)c(CCC(=O)OC)c4C)C1(C)C3=CC=C(C(=O)OC)C1C(=O)OC (stereo not given)	0.0791%	-1.21%	0.254%	-0.022%	1.95%	0.712%	2.35%	-0.469%	-1.11%	-2.15%
CC(C)(C#N)c1cc(Cn2cncn2)cc(C(C)(C)C#N)c1	1.13%	0.615%	0.764%	-0.00856%	0.325%	1.21%	2.39%	-0.235%	2.45%	1.01%
CCCCc1oc2ccc(NS(C)(=O)=O)cc2c1C(=O)c1ccc(OCCCN(CCCC)CCCC)cc1	58.9%	57.4%	57%	57.4%	56.2%	60.2%	55.5%	57.7%	59.4%	24.1%
COc1cc(C(=O)NS(=O)(=O)c2ccccc2C)ccc1Cc1cn(C)c2ccc(NC(=O)OC3CCCC3)cc12	-0.736%	1.77%	0.79%	-1.19%	1.49%	-2.28%	-0.546%	-0.0974%	1.76%	0.405%
Oc1ncnc2[nH]ncc12	-2.33%	-1.9%	-0.64%	-2.61%	-3.77%	-3.6%	-5.63%	-3.97%	-6.47%	0.643%
Nc1nc(F)nc2c1ncn2[C@@H]1O[C@H](COP(=O)(O)O)[C@@H](O)[C@@H]1O	16.9%	1.7%	11.8%	31.4%	8.94%	-0.81%	23.2%	9.24%	-2.06%	1.2%
CNCC[C@H](Oc1cccc2ccccc12)c1cccs1	3.5%	4.35%	4.07%	2.42%	5.92%	4.8%	16.9%	2.42%	4.44%	-1.12%
